We go through 16 compounds from ChEMBL document CHEMBL1961873, “Compounds: GSK PKIS; Assays: Nanosyn kinase panel” (2012).
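Note: values are mean inhibition figures reported as part of the GSK PKIS dataset.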

This test deals with Casein kinase I isoform gamma-2 (Homo sapiens) (UniProt P78368). The following applies: at 0.1 µM.
Chain of Casein kinase I isoform gamma-2 (Homo sapiens) (P78368 whole entry, looked up, canonical isoform): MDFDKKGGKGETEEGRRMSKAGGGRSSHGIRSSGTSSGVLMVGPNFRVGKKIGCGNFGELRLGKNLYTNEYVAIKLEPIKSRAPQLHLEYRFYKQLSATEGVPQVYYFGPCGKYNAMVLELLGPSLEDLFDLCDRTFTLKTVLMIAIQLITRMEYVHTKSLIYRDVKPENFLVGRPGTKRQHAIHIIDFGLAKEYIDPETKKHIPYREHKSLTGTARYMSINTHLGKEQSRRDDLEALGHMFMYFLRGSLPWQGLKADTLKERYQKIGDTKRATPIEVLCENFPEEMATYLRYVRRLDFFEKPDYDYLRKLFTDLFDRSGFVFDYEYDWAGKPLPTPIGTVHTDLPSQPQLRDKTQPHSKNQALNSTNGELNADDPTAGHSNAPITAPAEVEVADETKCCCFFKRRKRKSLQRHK
Consider `COc1ccc2ncn(-c3cc(O[C@H](C)c4ccccc4Cl)c(C(N)=O)s3)c2c1`, for which the inhibition was -0.05%.
With `C#Cc1cccc(Nc2ncnc3ccc(OCCCCNCCS(C)(=O)=O)cc23)c1`, the inhibition came out at 0.57%.
The value for `NS(=O)(=O)c1ccc(Nc2cc(-c3ccc(O)c(F)c3)n[nH]2)cc1` was -1.44%; that for `C[C@@H](Oc1cc(-n2cnc3ccc(OCC4CCN(C)CC4)cc32)sc1C(N)=O)c1ccccc1Cl` was 5.69%; that for `Fc1ccc(-c2ncn(CCCN3CCOCC3)c2-c2ccncc2)cc1` was 1.74%.
With `NS(=O)(=O)c1ccc(N/N=C2\C(=O)Nc3ccc(C(=O)NCCCn4ccnc4)cc32)cc1`, the inhibition was determined as 4.43%.
The figure for `COc1ccc2cc(-c3c(-c4ccncc4)nc(-c4ccc(S(C)(=O)=O)cc4C)n3C)ccc2c1` is 2.92%; for `Clc1ccc(CNc2nccc(-c3cnn4ncccc34)n2)cc1` it is 1.44%.
The figure for `COC(=O)Nc1nc2ccc(Sc3ccc(NC(=O)Nc4cc(C(F)(F)F)ccc4F)cc3)cc2[nH]1` is -0.85%.
The figure for `Fc1ccc(-c2ncn(C3CCNCC3)c2-c2ccnc(Oc3ccc4c(c3)OCO4)n2)cc1` is 4.86%.
Take `Cc1ccc(C(=O)NC(C)C)cc1-c1ccc(C(=O)NCC2CC2)cc1`: the inhibition is -2.65%.
As for `CCS(=O)(=O)c1ccc(OC)c(Nc2ncc(-c3ccccc3Cl)o2)c1`, the inhibition is 0.2%.
Consider `NC(=O)c1cc(-c2ccncc2)cc(-c2ccccc2)c1N`, for which the inhibition came out at 3.86%.
The figure for `c1ccc(-c2n[nH]cc2-c2ccnc(-c3ccc(OCCN4CCOCC4)cc3)c2)nc1` is -2.46%; for `Cc1ccc(C(=O)NC2CCC2)cc1-c1ccc(C(=O)NCC2CC2)cc1` it is 1.72%.
The figure for `CN(c1ccc(NC(=O)Nc2c(Cl)cccc2Cl)cc1)c1ccnc(Nc2cccc(CS(C)(=O)=O)c2)n1` is 1.06%.

The inhibition is the drop in the measured response relative to a control, in per cent.
